The text below walks through data of PubChem BioAssay (NCI).

Test in all cases: NCI-60 one-dose screen, 48 h (100 = growth as untreated, 0 = no growth, -100 = all killed)
Holding throughout (details): 10 µM unless noted

Test [1] relates to NCI-H23 lung.
In test [2] the test system is NCI-H226 lung.
Test [3] deals with NCI-H322M lung.
The test system of test [4] is HOP-62 NSCLC.
Test [5] has as its system NCI-H460 lung.
Test [6] relates to HOP-92 NSCLC.
For test [7], the system named is NCI-H522 lung.
The subject of test [8] is A549/ATCC NSCLC.
For test [9], the system named is 786-0 renal.
Test [10] deals with COLO 205 colon.
The test system of test [11] is DU-145 prostate.
The test system of test [12] is K-562 leukemia.
Test [13] has as its system MALME-3M melanoma.
In test [14] the test system is MDA-MB-231 breast.
For test [15], the system named is RXF 393 renal.
In test [16] the test system is SF-268 CNS.
The test system of test [17] is SF-295 CNS.
The test system of test [18] is SF-539 CNS.
The subject of test [19] is UACC-257 melanoma.
Test [20] concerns M14 melanoma.

Each structure is given as a SMILES string. This is part of a sample that, as a whole, favours compounds with a hit. Of some 83,000 tested, about 20% had one in any assay.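 Plates (96-well) were seeded with cells, treated with compound at one concentration, and incubated for 48 hours before percent growth was determined.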 Values without a mark were called inactive. Active and inactive are the calls of the source. How the source made its calls: active means growth percent below 10; inactive means the rest.

As for `C=C(C[n+]1ccccc1)[C@@H]1CC[C@]2(C(=O)OC)CC[C@]3(C)[C@H](CC[C@@H]4[C@@]5(C)CCC(=O)C(C)(C)[C@@H]5CC[C@]43C)[C@@H]12`, the growth was 87.9% in test [1]; 90.3% in test [2]; 96.3% in test [3]; 103% in test [4]; 98.3% in test [5]; 67.4% in [6]. Besides, the growth was 55.5% in [7]; 93.3% in test [8]; 101% in [9]; 56.1% in [10]; 101% in test [11]; 57.8% in [12]. Further, the growth was 75.2% in test [13]; 85.9% in test [14]; 99% in test [15]; 90.3% in test [16]; 103% in [17]; 93.7% in test [18]. Further, the growth was 53.4% in [19] and 87% in test [20].

Take `CCN1CCN(c2nc(NNC(=O)c3ccc(OC)cc3)nc(N3CCN(C(c4ccccc4)c4ccccc4)CC3)n2)CC1`: the growth in [1] was 53.3%; in test [2], 71.9%; in test [3], 84.1%; in test [4], 83.6%; in test [5] it was -6.88% (active); in test [6] it was 58.7%. For the same compound, the growth in test [7] is 85.3%; in test [8] it was 64.4%; in test [9], 22.9%; in test [10] it was -8.98% (active); in test [11], 72.2%; in test [12], 14%. For the same compound, the growth is -63.7% (active) in test [13]; 82.9% in [14]; 55.7% in [15]; 81.8% in test [16]; 71.3% in [17]; 73.2% in [18]. The figures for the growth in test [19] and in test [20] were 10.3% and -40.5% (active), respectively.

With `COc1cc(C(=O)/C=C/c2c(-c3cccs3)nc3sc(C)cn23)cc(OC)c1OC`, the growth in test [1] was 6.64% (active); in test [2] it was 33.1%; in test [3], 13.3%; in [4], -8.11% (active); in test [5] it was -30.6% (active); in [6] it was -2.76% (active). For the same compound, the growth in test [7] was -2.1% (active); in [8], 10.6%; in test [9], 7.58% (active); in [10], 2.63% (active); in test [11], -18.1% (active); in test [12], 7.44% (active). The growth in test [13] is -10.6% (active); in test [14] it was 43.3%; in test [15] it was -35.3% (active); in test [16] it was 20%; in test [17] it was 3.07% (active); in test [18], -2.02% (active). The results for the growth in test [19] and in test [20] were 0.649% (active) and 1.71% (active), respectively.

As to `O=C(Nc1cccc2c1C(=O)c1cccc(NC(=O)c3ccc(C(=O)Nc4cccc5c4C(=O)c4cccc(NC(=O)c6ccccc6)c4C5=O)cc3)c1C2=O)c1ccccc1`, the growth in test [1] was 98%; in test [2] it was 74.1%; in test [3], 98.8%; in test [4], 103%; in test [5], 111%; in test [6], 58.4%. Further, the growth in [7] was 84.7%; in test [8], 99.6%; in test [9], 109%; in [10], 111%; in [11] it was 115%; in test [12], 93.5%. The growth in test [13] is 101%; in test [14] it was 90.4%; in test [15] it was 103%; in test [16], 109%; in test [17], 108%; in test [18] it was 104%. Further, the values for the growth in [19] and in [20] were 95.1% and 113%, respectively.

`CC(C)(C)n1cc(-c2ccnc(NCCNS(=O)(=O)c3ccc(C(F)(F)F)cc3)c2)c(-c2ccccc2)n1`: the growth was 83% in test [1]; 89.4% in [2]; 99.5% in [3]; 97.8% in [4]; 93.8% in [5]; 3.62% (active) in test [6]. Also, the growth in [7] is 85.9%; in test [8], 78.2%; in [9] it was 80.5%; in [10], 87.3%; in test [11] it was 99.2%; in test [12], 44.3%. Moreover, the growth in [13] is 109%; in test [14] it was 92.1%; in test [15], 87.8%; in test [16] it was 95.3%; in [17] it was 83.7%; in test [18], 82.2%. Also, the values for the growth in test [19] and in [20] were 104% and 88.8%, respectively.

Regarding `CC1(C)CC[C@]2(CO)CC[C@]3(C)C(=CC[C@@H]4[C@@]5(C)CCNCC(C)(C)[C@@H]5CC[C@]43C)[C@@H]2C1`, the growth in test [1] was 88.4%; in [2] it was 106%; in test [3], 68.9%; in [4], 99.3%; in test [5] it was 49.5%; in [6] it was 64.2%. The growth in [7] is 70.7%; in [8], 85.6%; in test [9], 84.6%; in test [10], -44.1% (active); in [11], 81.5%; in test [12] it was 7.94% (active). In addition, the growth in [13] was 63.1%; in [14], 73.7%; in [15], 61.6%; in test [16], 105%; in test [17] it was 97.6%; in [18], 85.8%. The growth was 9.86% (active) in [19] and -2.42% (active) in test [20].

`Nc1nc(N)c2c(n1)NC(c1ccc3c(c1)OCO3)CC(c1cccc(Nc3ccncc3)c1)=N2` (stereo not given): the growth is 90% in [1]; 84.6% in test [2]; 96.9% in test [3]; 90.4% in test [4]; 96.5% in test [5]; 70.7% in test [6]. The growth in [7] is 77.3%; in test [8], 79.6%; in [9], 96.9%; in test [10], 86.3%; in [11] it was 106%; in test [12] it was 44.3%. Moreover, the growth was 100% in test [13]; 94.2% in test [14]; 82.2% in test [15]; 68.1% in test [16]; 96.5% in test [17]; 101% in test [18]. The growth was 67.3% in test [19] and 83.5% in test [20].

For the compound `COc1ccc(S(=O)(=O)NC2c3ccccc3CC2O)cc1OC` (stereo not given), the growth in test [1] was 103%; in test [2], 102%; in [3], 109%; in [4] it was 102%; in [5], 109%; in test [6], 109%. Moreover, the growth in [7] is 99%; in test [8], 102%; in [9], 104%; in test [10] it was 119%; in test [11], 111%; in [12], 102%. The growth in [13] was 110%; in [14], 112%; in test [15] it was 117%; in test [16], 93.6%; in test [17], 98.3%; in test [18] it was 101%. For the same compound, the growth was 111% in test [19] and 99.1% in [20].
